From PubChem BioAssay (EPA / NIEHS)
Inconclusive results are not listed. Activity calls are given as the source filed them. How the source made its calls, unless noted: active means hit-call score of the fitted dose curve at least 0.9, where 1 is the maximum; inactive means score below 0.9.

Key:
[1] = target: Paired box protein Pax-6 (Homo sapiens) (UniProt P26367); assay: ATG_Pax6_CIS: Attagene CIS-FACTORIAL HepG2 Assay for human Paired Box 6 (PAX6) (AID 2282956); settings: HepG2 CIS-FACTORIAL PAX6 reporter transcription, RNA readout; actives raise or lower the signal
Chain of Paired box protein Pax-6 (Homo sapiens) (P26367 whole entry, looked up): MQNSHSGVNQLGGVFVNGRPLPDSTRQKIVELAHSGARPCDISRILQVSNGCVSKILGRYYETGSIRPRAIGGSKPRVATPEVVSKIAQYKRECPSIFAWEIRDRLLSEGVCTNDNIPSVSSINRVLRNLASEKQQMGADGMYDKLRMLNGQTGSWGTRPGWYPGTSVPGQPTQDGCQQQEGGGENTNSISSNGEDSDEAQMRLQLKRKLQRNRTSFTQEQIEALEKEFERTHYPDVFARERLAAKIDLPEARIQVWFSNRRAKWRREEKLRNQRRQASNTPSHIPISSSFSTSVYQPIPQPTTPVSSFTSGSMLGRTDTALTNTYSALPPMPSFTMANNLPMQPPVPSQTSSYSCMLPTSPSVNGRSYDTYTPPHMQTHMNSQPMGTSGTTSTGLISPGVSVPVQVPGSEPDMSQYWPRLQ
Method in brief: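 Multiplexed cis-reporter HepG2 system; 24 h treatment; reporter mRNA read by RT-PCR/CE fluorescence; bidirectional fit vs DMSO.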

[2] = ATG_PXRE_CIS: Attagene CIS-FACTORIAL HepG2 Assay for human Pregnane X Receptor Element (PXRE) (AID 2282957); settings: HepG2 Attagene CIS-FACTORIAL PXRE reporter, mRNA; actives raise or lower the signal
Method in brief: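 Cis-element reporter mRNA in human hepatoma HepG2 cells is measured 24 h post-dosing by RT-PCR, primer-extension labeling and capillary electrophoresis; gain or loss of signal is fitted relative to DMSO.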

[3] = ATG_PPRE_CIS: Attagene CIS-FACTORIAL HepG2 Assay for human Peroxisome Proliferator-activated Response Element (PPRE) (AID 2282958); settings: HepG2 PPRE cis-element reporter, Attagene transcription factor profiling; actives raise or lower the signal
Method in brief: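 Read-out: fluorescent reporter mRNA fragments resolved by capillary electrophoresis after RT-PCR. HepG2 cells carried transiently transfected PPRE-driven cis reporter constructs and were dosed for 24 h; gain or loss of signal fitted relative to DMSO.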

[4] = ATG_RORE_CIS: Attagene CIS-FACTORIAL HepG2 Assay for human RAR-related Orphan Receptor Element (RORE) (AID 2282959); settings: HepG2 Attagene cis-factorial RORE reporter, mRNA; actives raise or lower the signal
Method in brief: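 Readout: fluorescent reporter mRNA by RT-PCR plus capillary electrophoresis, 24 h after dosing transfected HepG2 cells. Endogenous transcription factor activity on a cis promoter element is measured. Gain or loss of signal fitted against DMSO.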

[5] = ATG_Sox_CIS: Attagene CIS-FACTORIAL HepG2 Assay for human SRY-box transcription factor (SOX) (AID 2282960); settings: HepG2 Attagene cis-factorial SOX reporter, mRNA; actives raise or lower the signal
Method in brief: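 Read-out: fluorescent RT-PCR products of SOX1-linked reporter transcripts resolved by capillary electrophoresis, fitted bidirectionally against DMSO. Transiently transfected HepG2 cells, 24 h after chemical exposure, endogenous transcription factor activity.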

[6] = target: Transcription factor Sp1 (Homo sapiens) (UniProt P08047); assay: ATG_Sp1_CIS: Attagene CIS-FACTORIAL HepG2 Assay for human Specificity Protein 1 (Sp1) (AID 2282961); settings: HepG2 Sp1 cis-reporter transcription, actives raise or lower the signal
Chain of Transcription factor Sp1 (Homo sapiens) (P08047 whole entry, looked up): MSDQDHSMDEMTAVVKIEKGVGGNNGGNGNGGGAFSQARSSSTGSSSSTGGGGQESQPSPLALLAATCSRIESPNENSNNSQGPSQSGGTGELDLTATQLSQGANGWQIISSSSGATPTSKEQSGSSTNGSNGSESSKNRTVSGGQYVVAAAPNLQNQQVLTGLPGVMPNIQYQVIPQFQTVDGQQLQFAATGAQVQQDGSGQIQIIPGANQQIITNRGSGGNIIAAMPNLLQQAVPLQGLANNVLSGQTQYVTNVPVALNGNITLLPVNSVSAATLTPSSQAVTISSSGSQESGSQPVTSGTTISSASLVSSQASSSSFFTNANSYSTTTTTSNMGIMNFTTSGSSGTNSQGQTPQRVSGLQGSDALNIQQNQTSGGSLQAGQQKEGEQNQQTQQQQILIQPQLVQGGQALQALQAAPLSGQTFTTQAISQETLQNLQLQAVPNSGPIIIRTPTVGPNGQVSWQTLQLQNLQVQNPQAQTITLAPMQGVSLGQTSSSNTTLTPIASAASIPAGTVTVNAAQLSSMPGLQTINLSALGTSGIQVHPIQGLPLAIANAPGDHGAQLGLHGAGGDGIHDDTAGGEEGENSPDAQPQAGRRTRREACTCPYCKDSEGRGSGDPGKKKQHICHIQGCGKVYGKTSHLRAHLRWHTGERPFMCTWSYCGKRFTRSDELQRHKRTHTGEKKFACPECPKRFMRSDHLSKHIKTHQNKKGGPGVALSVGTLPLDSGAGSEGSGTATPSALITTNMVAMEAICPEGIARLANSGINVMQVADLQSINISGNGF
Method in brief: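 Read-out: fluorescence of 6-FAM-labeled, HpaI-digested RT-PCR products separated by capillary electrophoresis. HepG2 cells carried transfected cis-element reporter units and were exposed to chemicals for 24 h; gain or loss of signal fitted relative to DMSO.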

[7] = ATG_SREBP_CIS: Attagene CIS-FACTORIAL HepG2 Assay for human Sterol Regulatory Element Binding (SREBP) (AID 2282962); settings: HepG2 Attagene cis-factorial SREBP reporter, mRNA; actives raise or lower the signal
Method in brief: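 mRNA induction of transfected cis-promoter reporters in HepG2 cells, 24 h post-dose. Detection: RT-PCR with 6-FAM-labelled products, HpaI digest, capillary electrophoresis. DMSO served as negative control and baseline.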

[8] = target: Signal transducer and activator of transcription 3 (Homo sapiens) (UniProt P40763); assay: ATG_STAT3_CIS: Attagene CIS-FACTORIAL HepG2 Assay for human Signal Transducer and Activator of Transcription 3 (STAT3) (AID 2282963); settings: HepG2, Attagene cis-factorial STAT3 reporter transcription; actives raise or lower the signal
Chain of Signal transducer and activator of transcription 3 (Homo sapiens) (P40763 whole entry, looked up): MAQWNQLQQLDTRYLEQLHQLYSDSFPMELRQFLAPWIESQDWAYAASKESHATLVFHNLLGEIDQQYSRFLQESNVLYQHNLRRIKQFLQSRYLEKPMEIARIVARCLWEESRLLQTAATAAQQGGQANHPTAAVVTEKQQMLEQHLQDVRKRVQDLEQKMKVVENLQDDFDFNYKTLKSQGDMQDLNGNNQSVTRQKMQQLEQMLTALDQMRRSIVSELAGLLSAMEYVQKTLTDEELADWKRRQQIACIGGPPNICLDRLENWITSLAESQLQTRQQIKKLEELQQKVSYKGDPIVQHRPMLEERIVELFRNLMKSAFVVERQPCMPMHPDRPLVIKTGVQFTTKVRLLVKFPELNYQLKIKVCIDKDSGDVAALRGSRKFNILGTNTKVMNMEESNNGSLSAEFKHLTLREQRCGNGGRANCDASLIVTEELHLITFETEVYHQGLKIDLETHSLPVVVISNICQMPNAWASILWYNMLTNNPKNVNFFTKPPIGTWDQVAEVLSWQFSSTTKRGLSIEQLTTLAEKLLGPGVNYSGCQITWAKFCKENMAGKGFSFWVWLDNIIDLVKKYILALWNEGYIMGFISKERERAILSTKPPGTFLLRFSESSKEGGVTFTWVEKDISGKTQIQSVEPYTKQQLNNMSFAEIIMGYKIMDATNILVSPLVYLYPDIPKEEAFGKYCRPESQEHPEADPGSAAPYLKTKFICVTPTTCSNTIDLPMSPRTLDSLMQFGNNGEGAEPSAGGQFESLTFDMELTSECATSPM
Method in brief: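 After a 24 h compound incubation, total RNA from MRTU-transfected HepG2 cells was converted to cDNA and reporter sequences PCR-amplified, labelled and profiled by capillary electrophoresis. Gain and loss of signal were referenced to DMSO.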

[9] = ATG_TA_CIS: Attagene CIS-FACTORIAL HepG2 Assay for human TA Basal Promoter (AID 2282964); settings: HepG2 Attagene CIS-factorial TA basal promoter reporter; actives raise or lower the signal
Method in brief: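 Transient MRTU transfection of HepG2 preceded 24 h compound exposure. Reporter mRNA levels were then read by RT-PCR with capillary electrophoresis, and this background-control endpoint was fitted bidirectionally to DMSO.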

[10] = ATG_TAL_CIS: Attagene CIS-FACTORIAL HepG2 Assay for human TAL Basal Promoter (AID 2282966); settings: HepG2 Attagene cis-factorial TAL promoter reporter; actives raise or lower the signal;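 further: background control endpoint measuring basal TAL promoter reporter mRNA not a specific factor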
Method in brief: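 In this cell-based multiplex, HepG2 liver cells bearing cis-promoter reporter constructs are dosed for 24 hours. Total RNA is reverse-transcribed and amplified, labelled fragments are sized by capillary electrophoresis, and signal changes are fitted bidirectionally versus DMSO.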

[11] = ATG_VDRE_CIS: Attagene CIS-FACTORIAL HepG2 Assay for human Vitamin D Receptor Element (VDRE) (AID 2282968); settings: HepG2 VDRE cis-reporter transcription, actives raise or lower the signal
Method in brief: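 In transiently transfected HepG2 liver cells, gain or loss of reporter mRNA after 24 h exposure is scored relative to DMSO, using fluorescence detection by capillary electrophoresis of RT-PCR products.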

[12] = target: Estrogen receptor (Homo sapiens) (UniProt P03372); assay: ATG_ERa_TRANS: Attagene TRANS-FACTORIAL HepG2 Assay for human Estrogen Receptor alpha (ERa) (AID 2282970; active means hit-call score of the fitted dose curve at least 0.9, where 1 is the maximum); settings: HepG2 Attagene TRANS ERa GAL4 reporter, mRNA
Chain of Estrogen receptor (Homo sapiens) (P03372 whole entry, looked up, the tested form may be a part): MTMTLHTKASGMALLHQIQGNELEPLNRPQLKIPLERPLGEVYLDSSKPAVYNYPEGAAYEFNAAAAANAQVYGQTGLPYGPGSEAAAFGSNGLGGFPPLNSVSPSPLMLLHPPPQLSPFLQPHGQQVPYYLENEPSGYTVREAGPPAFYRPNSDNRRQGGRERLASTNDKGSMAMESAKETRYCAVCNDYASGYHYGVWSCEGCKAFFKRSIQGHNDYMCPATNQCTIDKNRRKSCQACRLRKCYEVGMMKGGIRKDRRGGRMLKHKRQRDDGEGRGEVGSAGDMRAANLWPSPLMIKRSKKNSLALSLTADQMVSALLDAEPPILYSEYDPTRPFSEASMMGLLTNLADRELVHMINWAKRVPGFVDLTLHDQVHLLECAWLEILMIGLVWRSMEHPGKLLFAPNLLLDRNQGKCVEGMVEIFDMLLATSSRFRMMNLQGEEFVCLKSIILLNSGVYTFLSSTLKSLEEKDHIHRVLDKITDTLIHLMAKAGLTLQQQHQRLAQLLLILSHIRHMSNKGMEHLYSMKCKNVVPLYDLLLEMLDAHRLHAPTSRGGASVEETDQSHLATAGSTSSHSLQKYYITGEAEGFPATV
Method in brief: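 After 24 h of compound treatment, RNA from HepG2 cells bearing transfected GAL4-UAS reporter constructs is converted to cDNA, amplified and fluorescently labelled. Capillary electrophoresis resolves the ERa-linked reporter; DMSO serves as negative control.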

[13] = target: X-box-binding protein 1 (Homo sapiens) (UniProt P17861); assay: ATG_Xbp1_CIS: Attagene CIS-FACTORIAL HepG2 Assay for human X-box Binding Protein 1 (XBP1) (AID 2282972); settings: HepG2 XBP1 cis-element reporter, Attagene multiplex; actives raise or lower the signal
Chain of X-box-binding protein 1 (Homo sapiens) (P17861 whole entry, looked up, the tested form may be a part): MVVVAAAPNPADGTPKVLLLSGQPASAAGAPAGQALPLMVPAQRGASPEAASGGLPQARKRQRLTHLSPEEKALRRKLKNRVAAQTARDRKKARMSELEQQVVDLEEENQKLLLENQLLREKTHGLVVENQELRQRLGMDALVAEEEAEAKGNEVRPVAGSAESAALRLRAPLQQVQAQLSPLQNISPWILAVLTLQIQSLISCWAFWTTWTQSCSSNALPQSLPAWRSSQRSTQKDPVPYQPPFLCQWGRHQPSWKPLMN
Method in brief: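 Fluorescence-labelled cDNA fragments from reporter transcripts, separated by capillary electrophoresis, give the signal. Source: HepG2 cells transfected with promoter-driven reporter units, harvested 24 h post-dose. DMSO served as reference for bidirectional curve fitting.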

[14] = ATG_TGFb_CIS: Attagene CIS-FACTORIAL HepG2 Assay for human Transforming Growth Factor (TGF) (AID 2282967); settings: HepG2 Attagene CIS TGFb reporter, mRNA transcription; actives raise or lower the signal
Method in brief: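 After a 24-hour incubation with compound, transfected HepG2 cells were lysed for RNA; reporter cDNA was amplified, fluorescently end-labeled and separated by CE. DMSO served as baseline for bidirectional fits.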

[15] = ATG_TCF_b_cat_CIS: Attagene CIS-FACTORIAL HepG2 Assay for human T-Cell-Factor with beta-catenin (TCF/b-cat) (AID 2282965); settings: HepG2 TCF/beta-catenin cis-reporter transcription, actives raise or lower the signal
Method in brief: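 Endogenous transcription factor activity is captured through cis-promoter reporter constructs transiently introduced into human HepG2 liver cells. Induced reporter mRNA is measured after 24 h and fitted bidirectionally relative to DMSO.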

[16] = target: Steroid hormone receptor ERR1 (Homo sapiens) (UniProt P11474); assay: ATG_ERRa_TRANS: Attagene TRANS-FACTORIAL HepG2 Assay for human Estrogen-Related Receptor alpha (ERRa) (AID 2282971; active means hit-call score of the fitted dose curve at least 0.9, where 1 is the maximum); settings: HepG2 Attagene TRANS reporter, ERRa transactivation
Chain of Steroid hormone receptor ERR1 (Homo sapiens) (P11474 whole entry, looked up, the tested form may be a part): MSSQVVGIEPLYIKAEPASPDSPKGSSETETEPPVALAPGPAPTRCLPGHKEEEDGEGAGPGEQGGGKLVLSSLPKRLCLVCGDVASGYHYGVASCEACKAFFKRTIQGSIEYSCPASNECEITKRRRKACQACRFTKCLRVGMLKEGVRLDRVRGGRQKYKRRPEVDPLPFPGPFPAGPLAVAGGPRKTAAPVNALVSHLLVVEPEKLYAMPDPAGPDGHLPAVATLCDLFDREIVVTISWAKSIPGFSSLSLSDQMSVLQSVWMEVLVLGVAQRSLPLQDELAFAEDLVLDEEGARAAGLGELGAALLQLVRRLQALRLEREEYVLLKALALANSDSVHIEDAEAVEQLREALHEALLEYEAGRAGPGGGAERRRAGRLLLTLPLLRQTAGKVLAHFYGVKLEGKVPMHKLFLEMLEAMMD
Method in brief: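 Transfected HepG2, 24 h dosing, ERRa-Gal4 chimera driving GAL4-UAS reporter. Readout: reporter mRNA via RT-PCR plus capillary electrophoresis (fluorescence). Positive direction vs DMSO control.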

[17] = target: Estrogen-related receptor gamma (Homo sapiens) (UniProt P62508); assay: ATG_ERRg_TRANS: Attagene TRANS-FACTORIAL HepG2 Assay for human Estrogen-Related Receptor gamma (ERRg) (AID 2282977; active means hit-call score of the fitted dose curve at least 0.9, where 1 is the maximum;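 further: hits increase reporter signal over DMSO so potencies reflect activators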); settings: HepG2 Attagene TRANS reporter, ERRg transactivation
Chain of Estrogen-related receptor gamma (Homo sapiens) (P62508 whole entry, looked up, the tested form may be a part): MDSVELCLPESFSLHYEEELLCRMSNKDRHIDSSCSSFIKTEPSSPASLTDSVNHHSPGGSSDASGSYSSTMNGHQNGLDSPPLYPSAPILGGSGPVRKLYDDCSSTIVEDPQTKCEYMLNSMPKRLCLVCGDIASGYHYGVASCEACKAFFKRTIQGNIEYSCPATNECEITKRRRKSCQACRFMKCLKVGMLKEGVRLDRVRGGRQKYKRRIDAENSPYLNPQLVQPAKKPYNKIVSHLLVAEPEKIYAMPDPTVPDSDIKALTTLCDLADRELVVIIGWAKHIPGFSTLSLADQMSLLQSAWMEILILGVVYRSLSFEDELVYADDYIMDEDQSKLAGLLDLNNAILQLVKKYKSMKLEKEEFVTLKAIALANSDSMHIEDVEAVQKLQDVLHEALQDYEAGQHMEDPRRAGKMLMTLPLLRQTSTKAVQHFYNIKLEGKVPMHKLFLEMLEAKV
Method in brief: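 HepG2 cells transiently transfected with multiplexed GAL4-UAS reporter units and chimeric NR-Gal4 constructs were exposed to test chemicals for 24 h. Reporter mRNA was measured by RT-PCR, 6-FAM primer extension, HpaI digestion and capillary electrophoresis; gain-of-signal versus DMSO.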

[18] = ATG_M_19_TRANS: Attagene TRANS-FACTORIAL HepG2 Assay for M19 Transcription Factor (Internal Marker) (AID 2282974; active means hit-call score of the fitted dose curve at least 0.9, where 1 is the maximum); settings: HepG2 Attagene TRANS-FACTORIAL M19 internal marker reporter
Method in brief: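 24 h chemical exposure of transiently transfected HepG2 (MRTU library). RNA → oligo(dT) RT → PCR → 6-FAM labelling → HpaI cut → CE fluorescence. Positive-direction fit vs DMSO baseline; background internal-marker readout.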

[19] = ATG_GAL4_TRANS: Attagene TRANS-FACTORIAL HepG2 Assay for GAL4 (Internal Marker) (AID 2282976; active means hit-call score of the fitted dose curve at least 0.9, where 1 is the maximum); settings: HepG2 Attagene TRANS GAL4 internal marker reporter
Method in brief: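 RT-PCR/capillary electrophoresis readout of reporter mRNA. HepG2, transient MRTU transfection (GAL4-UAS reporters), 24 h compound exposure. Background-control endpoint, positive direction vs DMSO baseline.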

Measured: AC50

C[Si](C)(C)O[Si](O)(O)O
active: [2] 26.9 µM
inactive: [1] | [3] | [4] | [5] | [6] | [7] | [8] | [9] | [10] | [11] | [12] | [13]

COC(F)(F)C(F)(C(F)(F)F)C(F)(F)F
inactive: [1] | [2] | [3] | [4] | [5] | [6] | [7] | [8] | [9] | [10] | [14] | [11] | [13]

Nc1cccc(C(F)(F)F)c1
inactive: [1] | [2] | [3] | [4] | [5] | [6] | [7] | [8] | [9] | [15] | [10] | [14] | [12] | [16] | [13] | [17]

c1ccc(CCCc2ccncc2)cc1
active: [2] 27 µM
inactive: [1] | [3] | [4] | [5] | [6] | [7] | [8] | [9] | [10] | [14] | [12] | [13]

O=c1[nH]c(=O)c2[nH]c(=O)[nH]c2[nH]1
inactive: [1] | [2] | [3] | [4] | [5] | [6] | [7] | [8] | [9] | [15] | [10] | [14] | [12] | [13]

COc1cc(C)ccc1C(C)C
inactive: [1] | [2] | [3] | [4] | [5] | [6] | [7] | [8] | [9] | [15] | [10] | [11] | [12] | [13] | [18] | [19] | [17]

CC(C)CCCC(C)CC=O (stereo unspecified)
inactive: [1] | [3] | [4] | [5] | [6] | [7] | [8] | [9] | [15] | [10] | [14] | [12] | [13] | [18]
active: [2] 65.1 µM

O=C(O)c1cc2ccccc2nc1C(=O)O
inactive: [1] | [2] | [3] | [4] | [5] | [6] | [7] | [8] | [9] | [15] | [10] | [14] | [11] | [13]

COCCCOCCCOC
inactive: [1] | [2] | [3] | [4] | [5] | [6] | [7] | [8] | [9] | [15] | [10] | [14] | [11] | [16] | [13] | [18]
